The nature of test [1]: qHTS for Inhibitors of ATXN expression: Validation (AID 588378; active = well fitted curve in the direction sought with a large enough effect; an effect the other way counts as inactive or inconclusive; also: nearly all actives have a fitted effect of over 75% in size; also: potency is read from the fitted curve at half-maximal effect). In a few lines: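 After a 2 h attachment and 24 h compound incubation, HEK293-ATXN2-FFLuc wells are read for fluorescence at 405 nm excitation/525 nm emission as a viability measure, then for Bright-Glo luminescence reflecting ATXN2 expression.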
For test [2], the target named is DNA dC->dU-editing enzyme APOBEC-3G (Homo sapiens) (UniProt Q9HC16). The experiment in a line: qHTS for inhibitors of Vif-A3G interactions: Validation (AID 588379; active = well fitted curve in the direction sought with a large enough effect; an effect the other way counts as inactive or inconclusive; also: 0% is about no effect). An outline of the steps:
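Yellow fluorescence (Ex 488, Em 500-530) of Vif-coexpressing HeLa A3G-eYFP cells, scanned by Acumen cytometer, reports blocked A3G degradation. Cells plated at 700/well overnight at 37 deg C before compound addition, then a further overnight compound incubation at 37 deg C.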

Test [3] addresses Glucocorticoid receptor (Homo sapiens) (UniProt P04150). Put plainly: qHTS assay for small molecule agonists of glucocorticoid receptor signaling (AID 588532; active = well fitted curve in the direction sought with a large enough effect in the signal ratio, with a control signal flat; the % refers to the signal ratio;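 also: 100% = dexamethasone at 0.1 µM and 0% = DMSO only wells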). Particulars: HeLa MMTV-bla, beta-lactamase ratio, agonist, 18 h; stronger effect = higher value; percent of dexamethasone control, DMSO zero. In a few lines: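 Cells were plated and rested 3-5 h at 37 C, compounds were added in titration and incubated 18 h, then CCF4 substrate was loaded for 2 h at RT before reading blue/green fluorescence. EC50 came from Hill-equation fitting.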
(In qHTS, concentration-response curves come from the screen itself.)

Test [4] shares this target. Put plainly: qHTS assay for small molecule antagonists of glucocorticoid receptor signaling (AID 588533; active = well fitted inhibition curve with a large enough effect in the signal ratio, with a control signal flat, not every such curve was filed as active; the % refers to the signal ratio; also: % is scaled to controls: 0 for no effect and ±100 for the full control effect). An outline of the steps: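 Antagonist-mode qHTS: compound titrations added to GRE-bla HeLa cells, then dexamethasone 2 nM final; 18 h, 37 C. CCF4 FRET fluorescence normalized to dexamethasone and DMSO; IC50 from Hill fit.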
In test [5] the target is Peroxisome proliferator-activated receptor gamma (Homo sapiens) (UniProt P37231). Put plainly: qHTS assay for small molecule agonists of peroxisome proliferator-activated receptor gamma signaling (AID 588536; active = well fitted curve in the direction sought with a large enough effect in the signal ratio, with a control signal flat, not every such curve was filed as active; the % refers to the signal ratio;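 also: 0% = DMSO basal wells and 100% = rosiglitazone at 2 µM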). In a few lines:
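Compound treatment: 16 h, 37 C, HEK293 GeneBLAzer cells. Detection: CCF4, 2 h RT. Values: Hill-fit EC50, efficacy as % of 2 uM rosiglitazone.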

For test [6] the target is unchanged. The experiment in a line: qHTS assay for small molecule antagonists of peroxisome proliferator-activated receptor gamma signaling (AID 588537; active = well fitted inhibition curve with a large enough effect in the signal ratio, with a control signal flat, not every such curve was filed as active; the % refers to the signal ratio; also: potency is read from the fitted curve at half-maximal effect). In a few lines: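 Fluorescence at 460 and 530 nm (405 nm excitation) reported beta-lactamase cleavage of CCF4 after 2 h room-temperature loading. HEK293 reporter cells in 1% charcoal/dextran-treated FBS had received compound and rosiglitazone for 16 h.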

Test [7] in a line: qHTS assay for small molecule agonists of retinoid X receptor alpha signaling (AID 588544).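 As to activation: 0% = DMSO basal wells and 100% = reference agonist.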 Particulars: HEK293T RXRa-UAS-bla, beta-lactamase reporter, 18 h; 530 nm emission.
Test [8] deals with Retinoic acid receptor RXR-alpha (Homo sapiens) (UniProt P19793). The test is described as above.
Sequence of Retinoic acid receptor RXR-alpha (Homo sapiens) (P19793 whole entry, looked up): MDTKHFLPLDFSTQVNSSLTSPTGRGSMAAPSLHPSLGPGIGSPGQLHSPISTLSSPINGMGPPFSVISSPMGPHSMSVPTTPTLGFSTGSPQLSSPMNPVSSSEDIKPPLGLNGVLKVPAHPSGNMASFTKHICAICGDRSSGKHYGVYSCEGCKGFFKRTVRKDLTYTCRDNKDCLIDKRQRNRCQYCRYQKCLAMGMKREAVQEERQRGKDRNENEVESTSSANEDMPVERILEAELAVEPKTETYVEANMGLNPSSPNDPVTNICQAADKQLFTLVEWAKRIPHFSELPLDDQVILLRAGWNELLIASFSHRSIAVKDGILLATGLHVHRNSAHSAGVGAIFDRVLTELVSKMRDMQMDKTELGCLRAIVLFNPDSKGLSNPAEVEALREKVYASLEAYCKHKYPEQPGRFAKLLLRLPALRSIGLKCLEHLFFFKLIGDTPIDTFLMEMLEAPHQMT
Test [9] in a line: qHTS assay for small molecule antagonists of retinoid X receptor alpha signaling (AID 588546; active = well fitted inhibition curve with a large enough effect in the signal ratio, with a control signal flat, not every such curve was filed as active; the % refers to the signal ratio;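 also: cells stimulated with 9-cis-retinoic acid as agonist; % is scaled to controls: 0 for no effect and ±100 for the full control effect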). Particulars: HEK293T RXRa-UAS-bla, beta-lactamase ratio, antagonist mode; measured here: W530 green channel, cytotoxicity proxy. An outline of the steps:
(§1)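 Beta-lactamase reporter inhibition, read as CCF4 fluorescence ratio (ex 405, em 460/530 nm) after 2 h at RT. HEK293T UAS-bla cells, 2500/well, were stimulated with 9-cis-RA at 500 or 100 nM final alongside test compound for 18 h at 37 C.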

In test [10] the target is Retinoic acid receptor RXR-alpha (Homo sapiens) (UniProt P19793). The test is described as above. Particulars: HEK293T RXRa-UAS-bla, beta-lactamase ratio, antagonist mode. In a few lines:
as §1

Test [11] has as its target Estrogen receptor (Homo sapiens) (UniProt P03372). Put plainly: qHTS assay for small molecule antagonists of estrogen receptor alpha signaling (AID 588513; active = well fitted curve in the direction sought with a large enough effect in the signal ratio, with a control signal flat, not every such curve was filed as active; the % refers to the signal ratio; also: % is scaled to controls: 0 for no effect and ±100 for the full control effect). In a few lines:
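Antagonist-mode qHTS in ER-alpha-UAS-bla HEK 293 cells: compound titration, 0.5nM estradiol for 18 h, CCF4 fluorescence, Hill-derived IC50.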

The target is the same in test [12]. Put plainly: qHTS assay for small molecule agonists of estrogen receptor alpha signaling (AID 588514).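 Also: 0% = vehicle only and 100% = reference agonist; nearly all actives have a fitted effect of over 70% in size.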 An outline of the steps: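 Efficacy is expressed against 20 nM 17-beta-estradiol (100%) and DMSO basal (0%); EC50 from Hill equation. Assay: beta-lactamase reporter in ER-alpha-UAS-bla HEK 293 cells, 18 h compound incubation, CCF4 detection.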
The target in test [13] is Bile acid receptor (Homo sapiens) (UniProt Q96RI1). Put plainly: qHTS assay for small molecule antagonists of farnesoid X receptor signaling (AID 588526). Also: % is scaled to controls: 0 for no effect and ±100 for the full control effect. In a few lines: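 Antagonist mode: titrated compounds tested against chenodeoxycholic acid stimulation (normalized to 50 uM CDCA and DMSO) in GeneBLAzer HEK293T cells for 16 h. Beta-lactamase read by CCF4 fluorescence; IC50 from Hill fits.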
Sequence of Bile acid receptor (Homo sapiens) (Q96RI1 whole entry, looked up): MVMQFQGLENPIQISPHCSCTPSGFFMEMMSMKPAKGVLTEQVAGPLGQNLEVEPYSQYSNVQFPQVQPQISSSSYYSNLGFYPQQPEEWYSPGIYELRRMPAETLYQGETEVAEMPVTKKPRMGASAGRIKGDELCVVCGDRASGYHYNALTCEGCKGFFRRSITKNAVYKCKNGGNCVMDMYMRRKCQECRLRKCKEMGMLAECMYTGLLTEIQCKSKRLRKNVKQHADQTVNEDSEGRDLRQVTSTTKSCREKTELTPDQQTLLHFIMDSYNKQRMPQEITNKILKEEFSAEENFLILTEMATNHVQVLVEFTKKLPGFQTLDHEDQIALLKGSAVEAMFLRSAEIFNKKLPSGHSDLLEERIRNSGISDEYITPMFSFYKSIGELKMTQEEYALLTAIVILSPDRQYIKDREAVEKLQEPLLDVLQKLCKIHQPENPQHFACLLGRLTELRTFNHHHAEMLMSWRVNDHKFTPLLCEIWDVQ

The target in test [14] is Vitamin D3 receptor (Homo sapiens) (UniProt P11473). Put plainly: qHTS assay for small molecule antagonists of vitamin D receptor signaling (AID 588541). An outline of the steps:
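VDR-UAS-bla HEK293T cells in 2% charcoal-stripped FBS were stimulated with 1-alpha,25-dihydroxyvitamin D3 (3 nM final) plus compound for 16 h at 37 C. The beta-lactamase CCF4 readout was normalized to 50 nM agonist and DMSO, and Hill fits gave IC50.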

Test [15] has the same target. The experiment in a line: qHTS assay for small molecule agonists of vitamin D receptor signaling (AID 588543).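 Also: 0% = DMSO basal and 100% = reference agonist control.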 In a few lines: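 Measured: β-lactamase reporter activity (CCF4, 405 nm excitation, 460/530 nm emission) in HEK293T VDR-UAS-bla cells after 16 h compound exposure at 37 °C. Normalization against 50 nM 1α,25-dihydroxyvitamin D3 and DMSO; Hill-fit EC50.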
For test [16], the target named is Thyroid hormone receptor beta (Homo sapiens) (UniProt P10828). Put plainly: qHTS assay for small molecule agonists of thyroid hormone receptor beta signaling (AID 588545). In a few lines:
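In this cell-based screen, titrated compounds act on HEK 293 cells held in medium with 2% charcoal/dextran FBS, NEAA and pyruvate for 18 hrs at 37 C. Responses are expressed relative to T3 (10 nM) as 100% and basal DMSO as 0%.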

The target in test [17] is Androgen receptor (Homo sapiens) (UniProt P10275). Put plainly: qHTS assay for small molecule agonists of androgen receptor signaling (AID 588515; active = well fitted curve in the direction sought with a large enough effect in the signal ratio, with a control signal flat; the % refers to the signal ratio; also: % is scaled to controls: 0 for no effect and ±100 for the full control effect). Particulars: AR-UAS-bla HEK293, beta-lactamase ratio, agonist 16 h; stronger effect = higher value. In a few lines: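 Stimulation of an AR-responsive β-lactamase reporter in GripTite HEK293 cells was measured after 16 h compound exposure at 37 °C, via CCF4 fluorescence after 2 h RT. EC50 from Hill fits, normalized to R1881 at 30 nM.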

Test [18] in a line: qHTS assay for small molecule antagonists of peroxisome proliferator-activated receptor delta signaling (AID 588535; active = well fitted inhibition curve with a large enough effect in the signal ratio, with a control signal flat, not every such curve was filed as active; the % refers to the signal ratio;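 as to max response: cells co-treated with a PPAR-delta agonist as stimulator during compound exposure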). Conditions: HEK293T PPARd-UAS-bla, beta-lactamase FRET ratio, 18 h; 460 nm channel. In a few lines:
(§2)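 Fluorescence from CCF4-loaded GeneBLAzer PPAR-delta-UAS-bla HEK293T cells (2 hrs RT loading) quantified reporter inhibition after an 18 hr, 37 C compound exposure across a titration.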

Test [19] has as its target Peroxisome proliferator-activated receptor delta (Homo sapiens) (UniProt Q03181). The description is as above. An outline of the steps:
as §2

Results on 14 compounds are retold here after PubChem BioAssay (NCATS).

Values joined by “and” are separate entries in the source; they are usually repeats but may differ in a detail not shown here. Equal entries are not always repeated. Results filed as inconclusive are left out. Active and inactive are the calls of the source. Unless noted, calls follow the shape of the full dose curve.

Sequence of Peroxisome proliferator-activated receptor gamma (Homo sapiens) (P37231 whole entry, looked up): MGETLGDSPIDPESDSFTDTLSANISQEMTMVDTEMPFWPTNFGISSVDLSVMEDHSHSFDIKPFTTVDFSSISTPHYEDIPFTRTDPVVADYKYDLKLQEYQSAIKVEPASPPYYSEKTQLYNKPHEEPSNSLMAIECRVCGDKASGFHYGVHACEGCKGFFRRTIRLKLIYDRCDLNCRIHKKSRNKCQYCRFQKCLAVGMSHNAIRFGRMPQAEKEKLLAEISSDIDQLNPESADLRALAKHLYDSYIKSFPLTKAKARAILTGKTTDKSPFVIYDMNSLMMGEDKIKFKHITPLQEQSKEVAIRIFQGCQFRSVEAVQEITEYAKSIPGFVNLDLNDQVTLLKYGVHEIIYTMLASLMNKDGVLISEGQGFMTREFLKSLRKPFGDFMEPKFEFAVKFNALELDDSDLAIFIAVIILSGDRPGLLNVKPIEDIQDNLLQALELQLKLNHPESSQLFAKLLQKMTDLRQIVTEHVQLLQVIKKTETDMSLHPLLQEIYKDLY
Sequence of Estrogen receptor (Homo sapiens) (P03372 whole entry, looked up): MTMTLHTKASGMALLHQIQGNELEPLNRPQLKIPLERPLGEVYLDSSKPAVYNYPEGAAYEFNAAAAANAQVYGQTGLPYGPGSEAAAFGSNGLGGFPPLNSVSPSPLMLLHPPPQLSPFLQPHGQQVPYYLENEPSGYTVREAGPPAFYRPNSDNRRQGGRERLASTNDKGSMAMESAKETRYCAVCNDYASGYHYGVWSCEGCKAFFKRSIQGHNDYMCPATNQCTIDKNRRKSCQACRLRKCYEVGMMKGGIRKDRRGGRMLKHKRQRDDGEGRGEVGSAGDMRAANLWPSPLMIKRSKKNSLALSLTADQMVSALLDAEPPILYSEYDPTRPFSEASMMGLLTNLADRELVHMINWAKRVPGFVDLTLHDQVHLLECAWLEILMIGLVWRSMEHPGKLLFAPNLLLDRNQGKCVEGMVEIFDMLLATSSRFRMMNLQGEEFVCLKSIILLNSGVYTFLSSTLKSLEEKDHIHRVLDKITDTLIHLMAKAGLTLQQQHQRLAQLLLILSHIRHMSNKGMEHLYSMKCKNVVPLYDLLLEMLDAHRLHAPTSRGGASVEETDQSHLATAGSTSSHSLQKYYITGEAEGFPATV
Sequence of Vitamin D3 receptor (Homo sapiens) (P11473 whole entry, looked up): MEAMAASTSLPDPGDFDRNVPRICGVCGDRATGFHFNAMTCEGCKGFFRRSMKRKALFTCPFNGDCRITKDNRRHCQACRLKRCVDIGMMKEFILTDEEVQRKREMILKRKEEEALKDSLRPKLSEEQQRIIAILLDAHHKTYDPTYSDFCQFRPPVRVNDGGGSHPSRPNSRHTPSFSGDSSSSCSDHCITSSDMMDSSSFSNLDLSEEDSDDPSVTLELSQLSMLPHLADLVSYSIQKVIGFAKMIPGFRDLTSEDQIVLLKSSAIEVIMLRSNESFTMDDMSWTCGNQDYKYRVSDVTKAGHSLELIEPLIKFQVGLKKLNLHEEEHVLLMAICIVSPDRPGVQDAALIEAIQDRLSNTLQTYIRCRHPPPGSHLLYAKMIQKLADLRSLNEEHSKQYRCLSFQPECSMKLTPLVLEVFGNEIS
Sequence of DNA dC->dU-editing enzyme APOBEC-3G (Homo sapiens) (Q9HC16 whole entry, looked up): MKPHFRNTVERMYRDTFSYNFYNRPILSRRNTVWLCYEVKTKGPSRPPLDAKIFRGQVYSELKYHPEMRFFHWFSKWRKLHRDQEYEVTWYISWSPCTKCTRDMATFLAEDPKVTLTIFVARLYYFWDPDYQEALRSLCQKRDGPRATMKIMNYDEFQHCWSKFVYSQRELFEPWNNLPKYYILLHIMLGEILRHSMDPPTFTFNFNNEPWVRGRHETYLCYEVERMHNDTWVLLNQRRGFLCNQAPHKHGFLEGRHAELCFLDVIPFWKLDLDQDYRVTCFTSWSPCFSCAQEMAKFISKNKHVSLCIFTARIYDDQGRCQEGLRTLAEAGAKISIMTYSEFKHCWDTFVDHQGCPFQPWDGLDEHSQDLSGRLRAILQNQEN
Sequence of Peroxisome proliferator-activated receptor delta (Homo sapiens) (Q03181 whole entry, looked up): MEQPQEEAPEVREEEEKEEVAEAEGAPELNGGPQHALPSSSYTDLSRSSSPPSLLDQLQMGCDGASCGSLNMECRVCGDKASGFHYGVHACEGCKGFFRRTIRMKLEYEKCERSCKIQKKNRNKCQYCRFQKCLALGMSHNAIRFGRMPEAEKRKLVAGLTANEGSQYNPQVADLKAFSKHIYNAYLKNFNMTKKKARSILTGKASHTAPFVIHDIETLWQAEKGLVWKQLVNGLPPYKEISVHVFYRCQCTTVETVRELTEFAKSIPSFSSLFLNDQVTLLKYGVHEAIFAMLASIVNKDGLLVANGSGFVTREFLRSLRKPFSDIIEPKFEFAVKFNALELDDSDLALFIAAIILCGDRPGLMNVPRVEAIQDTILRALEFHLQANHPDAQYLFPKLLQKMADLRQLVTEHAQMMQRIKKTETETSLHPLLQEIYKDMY
Sequence of Glucocorticoid receptor (Homo sapiens) (P04150 whole entry, looked up): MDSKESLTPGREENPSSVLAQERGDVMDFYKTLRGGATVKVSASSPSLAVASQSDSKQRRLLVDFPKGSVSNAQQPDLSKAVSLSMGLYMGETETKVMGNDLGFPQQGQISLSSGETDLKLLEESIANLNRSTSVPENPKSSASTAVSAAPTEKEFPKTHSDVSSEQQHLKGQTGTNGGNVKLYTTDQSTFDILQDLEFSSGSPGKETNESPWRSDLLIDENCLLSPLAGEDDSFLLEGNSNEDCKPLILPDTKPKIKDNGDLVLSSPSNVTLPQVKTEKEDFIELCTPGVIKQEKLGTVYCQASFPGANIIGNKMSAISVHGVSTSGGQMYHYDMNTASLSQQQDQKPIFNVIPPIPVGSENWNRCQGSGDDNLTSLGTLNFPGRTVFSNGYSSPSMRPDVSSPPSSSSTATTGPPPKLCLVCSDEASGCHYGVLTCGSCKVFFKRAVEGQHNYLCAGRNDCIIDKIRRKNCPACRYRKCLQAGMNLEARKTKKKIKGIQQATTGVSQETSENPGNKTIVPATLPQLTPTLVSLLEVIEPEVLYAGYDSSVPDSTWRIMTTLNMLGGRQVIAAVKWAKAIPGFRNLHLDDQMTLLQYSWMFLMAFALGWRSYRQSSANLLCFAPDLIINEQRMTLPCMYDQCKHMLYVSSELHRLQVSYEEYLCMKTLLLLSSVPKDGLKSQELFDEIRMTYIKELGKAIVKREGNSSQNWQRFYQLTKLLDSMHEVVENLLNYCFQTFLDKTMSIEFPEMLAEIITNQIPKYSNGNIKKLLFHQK
Sequence of Thyroid hormone receptor beta (Homo sapiens) (P10828 whole entry, looked up): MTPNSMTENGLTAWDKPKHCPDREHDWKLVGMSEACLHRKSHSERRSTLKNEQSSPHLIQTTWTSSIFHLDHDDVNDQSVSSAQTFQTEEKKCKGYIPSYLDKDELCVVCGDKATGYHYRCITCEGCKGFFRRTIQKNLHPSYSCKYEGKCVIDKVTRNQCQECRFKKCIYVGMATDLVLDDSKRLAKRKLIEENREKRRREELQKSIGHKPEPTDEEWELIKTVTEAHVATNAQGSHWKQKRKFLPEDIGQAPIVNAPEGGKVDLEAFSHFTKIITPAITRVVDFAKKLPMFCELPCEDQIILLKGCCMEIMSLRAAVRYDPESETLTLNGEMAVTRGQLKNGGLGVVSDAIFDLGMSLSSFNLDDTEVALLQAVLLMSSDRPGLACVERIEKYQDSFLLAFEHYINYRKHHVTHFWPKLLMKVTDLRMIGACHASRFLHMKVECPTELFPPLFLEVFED

Regarding `Cn1c(=O)c2c(ncn2C)n(C)c1=O`, the Potency result in [1], in test [4] and in test [6] was “inactive” each time. In addition, the compound was called inactive in test [2], in [5] and in [8]. In addition, the activation in [3] is -1.83% (inactive). Also, the max response in [7] was -3.75% and 14.5%; in test [9], 0.479% and 2.47%; in test [10] it was -0.557% (inactive) and -14.2% (inactive).

Take `CNCCCC12CCC(c3ccccc31)c1ccccc12`: the Potency in test [1] was 15.8 µM (active). The call in test [2] was inactive.

With `O=c1c(O)c(-c2ccc(O)c(O)c2)oc2cc(O)cc(O)c12`, in [1], the Potency entry is “inactive”. In addition, the result in test [2] was inactive.

In the case of `Nc1nnc(-c2cccc(Cl)c2Cl)c(N)n1`, the Potency entry in test [1] was “inactive”. Further, the call in test [2] was inactive.

With `NS(=O)(=O)c1cc2c(cc1Cl)NCNS2(=O)=O`, the Potency result in test [1], in test [13], in test [4] and in test [6] was “inactive” each time. For the same compound, the compound was classed as inactive in test [11], in [12], in test [5], in test [14], in [15] and in [8]. Moreover, the compound was called inactive in test [16]. In addition, the activation in test [3] was -0.573% (inactive). For the same compound, the max response in test [7] was 1.78% and -10.2%; in test [9] it was -4.08% and -3.49%; in [10], 11.3% (inactive) and 4.53% (inactive).

In the case of `CN(Cc1cnc2nc(N)nc(N)c2n1)c1ccc(C(=O)N[C@@H](CCC(=O)O)C(=O)O)cc1`, the Potency entry in test [1] is “inactive”. Moreover, the compound was called inactive in test [2] and in test [16]. Also, the activation in test [17] is 0.214% (inactive). Besides, the Potency in test [6] was 0.447 µM (active).

Consider `CCOC(=O)Nc1ccc(NCc2ccc(F)cc2)nc1N`, for which, in test [1], the Potency entry is “inactive”.

As to `Cn1cnc2c1c(=O)[nH]c(=O)n2C`, the Potency entry in [1], in test [13], in [4] and in test [6] was “inactive” each time. In addition, the call in [2], in test [19], in test [5], in test [14], in test [15] and in test [16] was inactive. In test [3], the activation is -4.06% (inactive). Also, the max response is -1.33% in [18], -0.801% in [9] and -5.33% (inactive) in [10].

`COC(=O)Nc1nc2ccc(C(=O)c3cccs3)cc2[nH]1`: the Potency result in test [1] is “inactive”. Also, the result in [2] was inactive.

For the compound `OCCN(CCO)c1nc(N2CCCCC2)c2nc(N(CCO)CCO)nc(N3CCCCC3)c2n1`, the Potency entry in test [1] was “inactive”. Moreover, the compound was called inactive in [2].

For `O=C(CCCN1CCC(O)(c2ccc(Cl)cc2)CC1)c1ccc(F)cc1`, the Potency entry in test [1], in test [13], in test [4] and in [6] was “inactive” each time. Also, the compound was called inactive in [2], in test [5], in [8] and in [16]. Moreover, the activation in test [3] is -2.91% (inactive). The results for the max response in test [7], in test [9] and in [10] were -1.31%, 6.93% and -32.4% (inactive), respectively.

`COc1ccc2c(c1)c(CC(=O)O)c(C)n2C(=O)c1ccc(Cl)cc1`: the Potency entry in [1] and in test [4] was “inactive” in each case. Besides, the outcome in test [2], in test [11] and in test [16] was inactive. Besides, the activation in test [17] was -9.17% (inactive); in test [3], -6.76% (inactive).

As to `CCOC(=O)c1ncn2c1CN(C)C(=O)c1cc(F)ccc1-2`, the Potency entry in test [1] was “inactive”. The result in [2] was inactive.

As to `Nc1ccn([C@H]2CC[C@@H](CO)O2)c(=O)n1`, the Potency result in [1] and in [6] was “inactive” in each case. For the same compound, the call in test [2], in test [11], in test [12], in test [19], in test [5] and in test [8] was inactive. Moreover, the outcome in [16] was inactive. In addition, the max response in [18] was -2.4% and 34.8%; in [7], -7.85% and -11%; in [9] it was -1.8% and -6%; in test [10] it was -7.58% (inactive) and 1.21% (inactive).
